The campaign covered roughly 2,200 compounds. About 1,200 (55%) were called active. The limit is not given here; nearly all actives have IC50 up to about 92 µM. So high a share suggests a set chosen from earlier hits. The list shows a part of the results.

The assay can be described thus: counter assay for TAg ATPase ADP read-out – biochemical, ADP-Hunter, fluorescence, counter-screen (AID 2501).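 Also: purified T antigen ATPase.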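 As to inhibition: higher means more inhibition.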 The conditions noted are these: series mostly up to 100 µM.
Regarding `O=C(N/N=C/c1ccc(O)c(O)c1)c1ccc(CSc2cccc3cccnc23)cc1`, the IC50 (in general, the concentration needed to halve the response being measured) is 29 µM (active).

For `Oc1ccc(/C=N/Nc2cc(N3CCCC3)nc(N3CCCC3)n2)cc1O`, the IC50 is 31.9 µM (active).

Take `O=[N+]([O-])c1cc(CN2CCCC2)c2cccnc2c1O`: the IC50 result was “inactive”.

Take `Cc1c(NC(=O)C(C)OC(=O)/C=C/c2ccco2)c(=O)n(-c2ccccc2)n1C` (centres undefined): the IC50 result was “inactive”.

Turning to `COc1cc(/C=N/NC(=O)c2cccc(S(=O)(=O)N3CCCC3)c2)ccc1O`, the 50% inhibitory concentration (IC50) is 4.27 µM (active).

On to `O=S(=O)(Nc1ccc(O)cc1)c1cccc2cccnc12`, for which the 50% inhibitory concentration (IC50) is 4.75 µM (active).

Turning to `COc1ccc(S(=O)(=O)Nc2ccc(O)c3ccccc23)cc1`, the IC50 result is “inactive”.

`Cc1onc(-c2c(F)cccc2Cl)c1C(=O)OCC(=O)NC(c1ccccc1)c1ccccc1`: the IC50 result was “inactive”.

Take `C=CCOc1ccc(C2NC(=S)NC(c3ccccc3)=C2C(C)=O)cc1OC` (centres undefined): the IC50 entry was “inactive”.

In the case of `Cc1ccc(S(=O)(=O)Nc2cc(NC(=O)CN3CCOCC3)ccc2Cl)cc1`, the IC50 result was “inactive”.

Consider `COc1ccc(N2CCC(CNC(=S)Nc3ccc(C)cc3C)C2)cc1` (centres undefined), for which the concentration for half-maximal inhibition (IC50) was 10.7 µM (active).

On to `Cc1ccsc1/C=N/n1c(-c2cccnc2)n[nH]c1=S`, for which the IC50 was 25 µM (active).

As for `O=[N+]([O-])c1ccc(Sc2nc3ccccc3o2)c([N+](=O)[O-])c1`, the IC50 entry is “inactive”.

Turning to `COc1cccc(NC(=O)CC2(CC(=O)O)CCCC2)c1`, the IC50 result was “inactive”.

For `CN(C)c1ccc(Nc2nc(-c3cccnc3)cs2)cc1`, the half-maximal inhibitory concentration (IC50) is 5.96 µM (active).

As for `Oc1ccc(-c2nc(=S)[nH][nH]2)cc1`, the IC50 is 2.49 µM (active).

With `O=C1C2C3C=CC(CC3)C2C(=O)N1/N=C/c1ccc(O)c(O)c1` (centres undefined), the IC50 was 5.65 µM (active).

Turning to `COc1cc([N+](=O)[O-])ccc1NC(=O)Oc1ccc(NC(C)=O)cc1`, the IC50 is 4.33 µM (active).

Turning to `CCCCC(CC)CN=C(N)NC(N)=NCCCCCCN=C(N)NC(N)=NCC(CC)CCCC` (centres undefined), the IC50 result is “inactive”.

Consider `CCCn1cnc2cc(NCc3cccc(OC)c3O)ccc21`, for which the IC50 is 4.87 µM (active).

`COc1ccc2nc(COC(=O)c3cccs3)c(C(C)=O)[n+]([O-])c2c1`: the IC50 entry is “inactive”.

Take `Cc1ccc(/C=N\NC(=O)COc2ccc(C)cc2[N+](=O)[O-])cc1`: the IC50 is 23.3 µM (active).

Take `C[C@@H]1O[C@@H](OC2C(O)C(OCCc3ccc(O)c(O)c3)OC(CO)C2OC(=O)/C=C/c2ccc(O)c(O)c2)[C@H](O)[C@H](O)[C@H]1O` (some centres undefined): the IC50 is 6.02 µM (active).

Turning to `C#CCOCCOCCOCCNc1nc(N2CCN(C(=O)CCCCCCCCCCNC(=O)[C@H]([C@@H](C)CC)n3cc(CCCCCN)nn3)CC2)nc(N2CCN(C(=O)CCCCCCCCCCNC(=O)[C@@H]([C@H](C)CC)n3cc(CCCCCN)nn3)CC2)n1`, the IC50 result is “inactive”.

On to `Cc1occc1-c1nnc(SCC(=O)c2ccccc2)n1CC1CCCO1` (centres undefined), for which the IC50 result was “inactive”.

Turning to `N#C/C(=C\c1ccc(O)c(O)c1)C(=O)NCCc1ccccc1`, the IC50 was 5.36 µM (active).

Take `Nc1ccc(C(=O)Nc2ccccc2C(=O)O)cc1`: the IC50 result is “inactive”.

Consider `CNS(=O)(=O)c1cc(NC(=O)CCCNC(=O)c2ccc(Cl)cc2)ccc1C`, for which the IC50 entry was “inactive”.

Turning to `CCc1c(C(=O)c2ccc(Cl)cc2)oc2c(C)c3oc(=O)cc(C)c3cc12`, the IC50 entry was “inactive”.

For `CCN(CC)c1ccc(/C=N/N2CCOCC2)cc1`, the 50% inhibitory concentration (IC50) was 4.08 µM (active).

Regarding `CCN(CC)c1ccc(/C=C2\C(=O)N(c3nnc(C)c(=O)[nH]3)N=C2C)cc1`, the IC50 result was “inactive”.

With `CN(C)c1ccc(NC(=O)CN2C(=O)CC(c3ccccc3)=Nc3ccccc32)cc1`, the IC50 is 5.09 µM (active).

Take `COCCCNC(=O)c1cc2cc3cc(OC)ccc3nc2o1`: the IC50 entry is “inactive”.

Consider `CC(/C=N/n1c(-c2cccnc2)n[nH]c1=S)=C\c1ccccc1`, for which the IC50 is 38.8 µM (active).

Consider `COc1ccc(S(=O)(=O)c2c(N)n(Cc3ccco3)c3nc4ccccc4nc23)cc1`, for which the IC50 result was “inactive”.

`COc1ccc(-n2c(=S)[nH]c3cc(C(=O)NCc4ccco4)ccc3c2=O)c(OC)c1`: the IC50 entry was “inactive”.

Regarding `OCC1CCCN(C(=S)Nc2ccc(Nc3ccccc3)cc2)C1` (centres undefined), the half-maximal inhibitory concentration (IC50) is 3.07 µM (active).

Regarding `O=C(Nc1ccc2[nH]c(=O)[nH]c2c1)c1cccc([N+](=O)[O-])c1`, the IC50 result is “inactive”.

For the compound `CN(C)C=NC1=NN(c2cccc(C(F)(F)F)c2)CC1`, the IC50 was 5.93 µM (active).

For the compound `O=C(Nc1ccccc1F)c1coc(=O)c(Br)c1`, the IC50 result is “inactive”.

`CC(C)C(C(=O)O)N1C(=O)/C(=C/C=C/c2ccco2)SC1=S` (centres undefined): the IC50 result is “inactive”.

For `Oc1ccc(/C=N/Nc2cc(N3CCOCC3)nc(N3CCOCC3)n2)cc1O`, the IC50 is 4.67 µM (active).

Turning to `CCOc1cc(/C=N/NC(=O)CSc2cccc3cccnc23)ccc1O`, the concentration for half-maximal inhibition (IC50) was 3.48 µM (active).

With `C/C(=N/OC(=O)C1CC1)c1cc(-c2ccc(Cl)cc2)no1`, the IC50 result is “inactive”.

For `Cc1cccc(OCC(=O)NC(=S)NNC(=O)c2ccncc2)c1`, the IC50 entry was “inactive”.

Turning to `CCCCOC(=O)c1ccc(NC(=O)CSc2nnnn2C)cc1`, the IC50 result was “inactive”.

As to `O=C(O)C1OC(Oc2c(-c3ccc(O)c(O)c3)oc3cc(O)cc(O)c3c2=O)C(O)C(O)C1O` (centres undefined), the 50% inhibitory concentration (IC50) is 8.72 µM (active).

As to `COc1cc(/C=N/NS(=O)(=O)c2ccc(Br)cc2)ccc1O`, the IC50 is 14.6 µM (active).

`Oc1ccc2[nH]ccc2c1`: the IC50 was 2.23 µM (active).

Regarding `O=C(N/N=C/c1ccc(O)cc1)c1csc2ccccc12`, the IC50 was 4.27 µM (active).

For the compound `CCn1c(SCC(=O)N/N=C/c2ccc(O)c(OC)c2)nc2ccccc21`, the IC50 is 6.63 µM (active).

For the compound `CCNC(=O)NC(=O)C(C)OC(=O)c1cc(S(=O)(=O)N2CCCCCC2)ccc1OC` (centres undefined), the IC50 result is “inactive”.

On to `CC1OC(OCC2OC(Oc3c(-c4ccc(O)cc4)oc4cc(O)cc(O)c4c3=O)C(O)C(O)C2O)C(O)C(O)C1O` (centres undefined), for which the IC50 is 30.9 µM (active).

Take `Cc1nc(Cl)cc(N/N=C/c2ccc(O)cc2)n1`: the IC50 was 4.8 µM (active).

For the compound `Cc1csc(NC(=O)NC2(C(F)(F)F)Oc3ccccc3O2)n1`, the 50% inhibitory concentration (IC50) is 12 µM (active).

Take `Nc1c(/C=C2/C=CC(=O)C(O)=C2)c(=O)nc2sc(CC(=O)N3CCCC3)nn12`: the IC50 is 8.26 µM (active).

With `CCOc1cc(/C=C2\C(=O)ON=C2c2ccccc2)cc(Br)c1O`, the IC50 result was “inactive”.

With `OC1CN=C2CCCc3c2n(c2ccc(Cl)cc32)C1` (centres undefined), the IC50 result was “inactive”.

As for `O=[N+]([O-])c1c(NCCO)cc(Sc2nc3ccccc3s2)c2nonc12`, the IC50 entry is “inactive”.

As to `CCOc1ccc(NCc2cccn2-c2nnc(N3CCC(C(=O)NCCCN4CCCCC4CC)CC3)s2)cc1` (centres undefined), the IC50 was 5.76 µM (active).

Take `COc1ccc(C(=O)CCNc2ccc(C)c(Cl)c2)cc1`: the IC50 entry was “inactive”.

Turning to `O=C(N/N=C/c1ccc(OC(=O)c2ccco2)cc1)c1ccc[n+]([O-])c1`, the IC50 is 41.7 µM (active).

Take `Cc1ccc(C(=O)N2CCN3C(=O)c4ccccc4C23c2ccccc2)cc1` (centres undefined): the IC50 result is “inactive”.

In the case of `CN(C)c1ccc(N=c2sc3ccccc3n2C)cc1`, the IC50 was 7.65 µM (active).

For `COc1ccc(Nc2ccc(OC)cc2)cc1`, the IC50 was 11.3 µM (active).

`O=C(CN1CCN(c2ccc(O)cc2)CC1)Nc1ccc2c(c1)OCCO2`: the IC50 was 6.55 µM (active).

`N#CCCn1nc(-c2ccc(Br)cc2)cc1Nc1ccccc1NC(=O)C(F)(F)F`: the IC50 entry is “inactive”.

Take `COc1ccc(N2C3=C(CC4=C2CCCC4=O)C(=O)CCC3)cc1`: the IC50 entry is “inactive”.

`Cc1cccc(C(=O)NCC(=O)OCC(=O)c2ccc(Cl)s2)c1`: the IC50 result is “inactive”.

For `CC(=O)NS(=O)(=O)c1ccc(NC(=S)NC(=O)Cc2ccccc2)cc1`, the IC50 result is “inactive”.

`COc1ccc(C2C3=C(N=C4SCC(=O)N42)c2ccccc2CC3)cc1` (centres undefined): the IC50 entry is “inactive”.

On to `COc1cccc(C(c2nnnn2Cc2ccco2)N2CCN(Cc3ccccc3)CC2)c1OC` (centres undefined), for which the IC50 entry is “inactive”.

On to `Cc1occc1C(=O)N/N=C/C=C/c1ccc(N(C)C)cc1`, for which the IC50 is 12.2 µM (active).

Regarding `COc1cc(/C=N/N=C2/C(=O)Nc3ccccc32)ccc1O`, the IC50 is 4.52 µM (active).

As for `O=C(c1ccc(CNS(=O)(=O)c2ccccc2)cc1)N1CCN(Cc2ccccc2)CC1`, the IC50 entry is “inactive”.

Turning to `CC1(C)C(/C=C/C=C/C=C/C=C2\N(CCCCS(=O)(=O)O)c3ccc4ccccc4c3C2(C)C)=[N+](CCCCS(=O)(=O)[O-])c2ccc3ccccc3c21`, the IC50 was 10.5 µM (active).

`CCOC(=O)C1=C(C)N(c2ccccc2)C(=O)/C1=C\c1ccc(O)c(OC)c1`: the IC50 result is “inactive”.

As for `O=C(NC(=O)c1cnccc1C(F)(F)F)Nc1ccccc1`, the IC50 entry was “inactive”.

On to `COc1cc(/C=N/Nc2nc(=O)[nH]nc2C)ccc1O`, for which the IC50 was 6.46 µM (active).

With `CN(C)c1ccc(/C=C/c2cc[n+]([O-])cc2)cc1`, the half-inhibitory concentration (IC50) is 5.15 µM (active).

With `O=[N+]([O-])c1ccc(S(=O)(=O)N2CCSC2c2ccco2)cc1` (centres undefined), the IC50 result is “inactive”.

Consider `c1ccc(CNc2ncnc3ccccc23)cc1`, for which the half-maximal inhibitory concentration (IC50) was 4.18 µM (active).

In the case of `Cc1ccc(C)n1-c1cccc(C(=O)O)c1`, the IC50 result was “inactive”.

For `CN1CN(C)c2cccc3cccc1c23`, the half-maximal inhibitory concentration (IC50) is 13.5 µM (active).

On to `Oc1ccc(N2CCN(C(c3ccccn3)c3nnnn3C3CCCC3)CC2)cc1` (centres undefined), for which the IC50 was 3.68 µM (active).

Turning to `O=C(N/N=C/c1ccc(-c2ccc(S(=O)(=O)Nc3ncccn3)cc2)o1)c1cc2ccccc2cc1O`, the IC50 result was “inactive”.

Consider `CNc1nc(C)nc(-n2nc(C)cc2C)n1`, for which the IC50 entry was “inactive”.

On to `O=C(Nc1ccc(O)cc1)C1CCCO1` (centres undefined), for which the IC50 is 5.34 µM (active).

For `CCN(CC)c1ccc(C(=O)n2cnc3ccccc32)cc1`, the IC50 result was “inactive”.

In the case of `Cc1cccc(C(=O)Nc2ccc(O)cc2)c1`, the IC50 was 4.37 µM (active).

Consider `Cc1cc2nc3ccc(N(C)C)cc3nc2cc1N`, for which the IC50 was 90.6 µM (active).

As for `COc1cc(/C=C(\C#N)C(=O)N2CCCCC2)ccc1O`, the IC50 is 5.73 µM (active).

In the case of `C#CCOCCOCCOCCNc1nc(N2CCN(C(=O)CCCCCCCCCCNC(=O)[C@H]([C@@H](C)CC)n3cc(CCCCN=C(N)N)nn3)CC2)nc(N2CCN(C(=O)CCCCCCCCCCNC(=O)[C@H](CCCCN)n3cc(C[C@@H](C)CC)nn3)CC2)n1`, the IC50 result is “inactive”.

`CN(CC(=O)Nc1ccccc1Br)C(=O)c1cc(S(=O)(=O)N(C)C)ccc1N1CCCC1`: the IC50 result is “inactive”.

Consider `Nc1nc[nH]c(=O)c1N=Cc1ccccc1`, for which the IC50 was 12.2 µM (active).

For `COCCNC(=O)C(=O)Nc1ccc(Cl)cc1C`, the IC50 result is “inactive”.

As to `O=C(Cn1sc2ccccc2c1=O)NC12CC3CC(CC(C3)C1)C2`, the IC50 entry was “inactive”.

Take `COc1ccc(CC(=O)n2[nH]c(=O)ccc2=O)cc1OC`: the IC50 entry is “inactive”.

Consider `Cc1cc(C(=O)c2cccs2)c(N)s1`, for which the IC50 is 32.8 µM (active).

On to `COc1ccc(NC2CCCN(C(=O)CCCn3cncn3)C2)cc1` (centres undefined), for which the IC50 was 11.5 µM (active).

As to `COc1ccc(CC(=O)N/N=C(\C)CC(=O)Nc2ccc(N(C)C)cc2)cc1OC`, the half-maximal inhibitory concentration (IC50) was 3.9 µM (active).

For the compound `Cc1nnc(SCc2ccccc2)n1CC1CCCO1` (centres undefined), the IC50 was 70.8 µM (active).

For `COc1ccc(C(=O)CC(c2ccccc2)C2CCCCC2=O)cc1` (centres undefined), the IC50 result was “inactive”.

As to `COc1cc(/C=N/Nc2nc3ccccc3[nH]2)cc(OC)c1O`, the IC50 is 6.33 µM (active).

The record behind these values is PubChem BioAssay AID2501 (Southern Research Specialized Biocontainment Screening …, 2010).
